Results filed as inconclusive are left out. The source made the active and inactive calls. Calls follow the shape of the dose curve; as a rule, active = well fitted activation curve with a large enough effect; inconclusive = small, poorly fitted or top-dose-only effect; inactive = flat fitted curve, though single readings scatter.
Test: Cellular Toxicity (caspase-3) Hek293 (AID 664);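 also: cells exposed to compound for 16 h at 37 °C before readout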
Settings: HEK293 caspase-3 activation, DMSO = 0%, 100 µM tamoxifen = 100%; at 92.2 µM (top of the series)
Text: NIH Chemical Genomics Center [NCGC]
NIH Molecular Libraries Screening Centers Network [MLSCN]
National Institutes of Environmental Health Sciences [NIEHS]
National Toxicology Program [NTP]
We have developed a 1536-well cell-based assay for quantitative high throughput screening (qHTS) against a number of cell lines to determine in vitro caspase 3/7 of small molecules. This particular assay uses the Hek 293 cell line which is derived from human embryonic kidney cells.
NCGC Assay Protocol Summary:
The Caspase-Glo 3/7 assay (Promega) is a homogeneous method to measure caspase-3 and caspase-7 activities in cultured cells. The quantitation of caspase 3/7 activity is based on the cleavage of a peptide-aminoluciferin substrate. After caspase cleaves the substrate the free aminoluciferin is liberated and serves as the substrate of luciferase, which generates the light. The luminescent signal is proportional to amount of caspase 3/7 activity present.
Using the Caspase-Glo 3/7 assay, the amount of caspase 3/7 activity was measured in the Hek 293 cell line with complete culture medium following compound treatment for 16 hours. The assay was performed in opaque white 1536-well plates. In the screen, tamoxifen and doxorubicin were used as positive controls. Library compounds were measured for their ability to cause the activation of caspase 3/7 in the cell line, as reflected by an increase in luminescence signal, in a concentration-dependent manner. Data were normalized to the controls for basal activity (DMSO only) and 100% stimulation (100 uM tamoxifen). AC50 values were determined from concentration-response data modeled with the standard Hill equation.
qHTS protocol for caspase 3/7 assay in Hek 293 cells
[Step] [Parameter] [Value] [Description]
2. Time; 5 hr; 37 °C incubation
4. Controls; 23 nL; Tamoxifen 0.23 uM to 100 uM & Doxorubicin 7.0 pM to 100 uM
5. Time; 16 hr; 37 °C incubation
6. Reagent; 5 uL; Caspase-Glo 3/7 reagent
7. Time; 20 min; Room Temperature
8. Detection; Luminescence; Viewlux plate reader
Keywords: caspase 3/7, apoptosis, Hek 293 cell line, luminescence, NTPHTS, NTPHTS_NCGC, NIEHS, EPA, DSSTox, MLSMR, MLSCN, NIH Roadmap, qHTS, NCGC

Q: With `Nc1ccc(-c2ccc(N)c(O)c2)cc1O` as the molecule, how does the caspase-3 activation read?
A: 0.00867% (inactive)

Q: For `O=[N+]([O-])c1ccccc1Nc1ccccc1`, which caspase-3 activation is on record?
A: -0.0405% (inactive)

Q: Which caspase-3 activation does the source give for `CCCC(=O)OC(=O)CCC` here?
A: 0.516% (inactive)

Q: For `CCCCOC(=O)COc1ccc(Cl)cc1Cl`, which caspase-3 activation is on record?
A: -0.377% (inactive)

Q: With `Nc1ccccc1O` as the molecule, how does the caspase-3 activation read?
A: 4.27% (inactive)

Q: With `CCCCC(CC)COP(=O)(OCC(CC)CCCC)OCC(CC)CCCC` (stereo not given) as the molecule, how does the caspase-3 activation read?
A: 2.89% (inactive)

Q: Which caspase-3 activation does the source give for `CCCCCCc1ccc(-c2ccc(C#N)cc2)cc1` here?
A: 0.233% (inactive)

Q: Which caspase-3 activation does the source give for `O=c1[nH]ncc2ccccc12` here?
A: -1.83% (inactive)

Q: Which caspase-3 activation does the source give for `C=CC(C)(O)CCCC(C)CCCC(C)CCCC(C)C` (stereo not given) here?
A: 1.05% (inactive)

Q: Which caspase-3 activation does the source give for `COc1ccc([N+](=O)[O-])cc1N` here?
A: -2.76% (inactive)

Q: For `S=C(NC1CCCCC1)NC1CCCCC1`, which caspase-3 activation is on record?
A: 3.5% (inactive)

Q: For `Brc1cc(Br)c(Oc2cc(Br)c(Br)cc2Br)cc1Br`, which caspase-3 activation is on record?
A: 0.345% (inactive)

Q: Which caspase-3 activation does the source give for `C=CC1CO1` (stereo not given) here?
A: -0.428% (inactive)

Q: With `O=C=Nc1ccc(Cl)c(Cl)c1` as the molecule, how does the caspase-3 activation read?
A: 9.15% (inactive)

Q: For `CCCCCCCCC1CO1` (stereo not given), which caspase-3 activation is on record?
A: 0.315% (inactive)

Q: Which caspase-3 activation does the source give for `Clc1nc2ccccc2nc1Cl` here?
A: 15.8% (inactive)

Q: Which caspase-3 activation does the source give for `O=Nc1ccc(Nc2ccccc2)cc1` here?
A: -5.38% (inactive)

Q: For `CC(=O)Nc1cccc(C)c1`, which caspase-3 activation is on record?
A: -2.37% (inactive)

Q: Which caspase-3 activation does the source give for `CC/C=C/C/C=C/C/C=C/CCCCCCCC(=O)OCC` here?
A: 7.96% (inactive)

Q: With `Cc1cccnc1` as the molecule, how does the caspase-3 activation read?
A: -1.09% (inactive)

Q: With `CCC(Cl)CC(Cl)C(Cl)C(Cl)C(Cl)C(C)Cl` (stereo not given) as the molecule, how does the caspase-3 activation read?
A: 5.41% (inactive)

Q: For `Cc1c(N)cccc1Cl`, which caspase-3 activation is on record?
A: 0.378% (inactive)

Q: Which caspase-3 activation does the source give for `CCCCCCN` here?
A: 1.72% (inactive)

Q: Which caspase-3 activation does the source give for `Oc1cc2c(cc1O)[C@H]1c3ccc(O)c(O)c3OC[C@@]1(O)C2` here?
A: 0.207% (inactive)

Q: Which caspase-3 activation does the source give for `NC(=O)Nc1nc2ccccc2[nH]1` here?
A: -0.34% (inactive)

Q: Which caspase-3 activation does the source give for `Cc1ccc(N)cc1[N+](=O)[O-]` here?
A: -1.57% (inactive)

Q: Which caspase-3 activation does the source give for `Nc1ccc2c(c1)C(=O)c1ccccc1C2=O` here?
A: -8.84% (inactive)

Q: Which caspase-3 activation does the source give for `c1ccc(SCCSc2ccccc2)cc1` here?
A: 0.456% (inactive)

Q: With `COc1ccc(C(=O)Nc2ccccc2)cc1[N+](=O)[O-]` as the molecule, how does the caspase-3 activation read?
A: -1.89% (inactive)

Q: Which caspase-3 activation does the source give for `CC(=O)OC1CC(C)OC(C)O1` (stereo not given) here?
A: 2.93% (inactive)

Q: Which caspase-3 activation does the source give for `Cc1ccc(C(=O)O)cc1[N+](=O)[O-]` here?
A: -1.69% (inactive)

Q: With `C=Cc1cccc(C)c1` as the molecule, how does the caspase-3 activation read?
A: -0.822% (inactive)

Q: Which caspase-3 activation does the source give for `O=C(OCc1ccccc1)c1ccccc1O` here?
A: -1.91% (inactive)

Q: Which caspase-3 activation does the source give for `OCC(CBr)(CBr)CBr` here?
A: 0.713% (inactive)

Q: With `c1ccc(Nc2cccc3ccccc23)cc1` as the molecule, how does the caspase-3 activation read?
A: 4.83% (inactive)

Q: For `COc1ccc(C)cc1N`, which caspase-3 activation is on record?
A: 0.602% (inactive)

Q: With `OC1CCCCC1` as the molecule, how does the caspase-3 activation read?
A: -0.682% (inactive)

Q: With `OCC(CO)(CBr)CBr` as the molecule, how does the caspase-3 activation read?
A: -0.451% (inactive)

Q: With `O=C1c2ccccc2C(=O)C1(O)O` as the molecule, how does the caspase-3 activation read?
A: 0.893% (inactive)

Q: For `CCCCNCC`, which caspase-3 activation is on record?
A: -0.76% (inactive)
